Hit rate of the full screen: of about 39,000 compounds, about 3,300 (8.5%) were called active. Only a selection was taken, and actives are over-represented in it overall.
The compounds below were run on HepG2 (assay: cytotoxicity call (relative viability < 0.9)). Settings: 10 µM.
In the case of `Cc1ccc(S(=O)(=O)Nc2ccc3c(c2)C(=O)N([C@@H](C)CO)C[C@H](C)[C@@H](CN(C)S(=O)(=O)c2ccc(F)cc2)OCCCC[C@@H](C)O3)cc1`, the cytotoxicity call is reported as “inactive”.
`COc1ccc([Si](C)(C)[C@H]2[C@H](CCO)O[C@@]3(C(=O)N(Cc4ccccc4)c4ccc(N5C(=O)c6ccccc6Oc6ccccc65)cc43)[C@@H]2C)cc1` was tested, and the cytotoxicity call was “active”.
With `C=C1CC[C@@H]2C(C)(C)CCC[C@@]2(C)[C@@H]1CC/C(C)=C/C(=O)OC` the cytotoxicity call was “inactive”.
`C=CC[C@@H](CC(=O)NCCO)C(=O)N[C@H](COC(=O)[C@H](CC=C)CC(=O)OC(C)(C)C)Cc1c[nH]c2ccccc12` was tested, and the cytotoxicity call was “inactive”.
With `C[C@H]1CN([C@@H](C)CO)C(=O)Cc2cc(NS(=O)(=O)c3ccccc3)ccc2O[C@H]1CN(C)CC1CC1` the cytotoxicity call was “inactive”.
`CC(=O)OC1CCC2(C)C(CCC3C2CCC2(C)C3CC3OC4(CCC(C)CO4)C(C)C32)C1` (centres undefined) was tested, and the cytotoxicity call was “inactive”.
With `CN(C)CCc1cc(Br)c(OCCCNC(=O)/C=C/c2cc(Br)c(OCCN3CCCCC3)c(Br)c2)c(Br)c1` the cytotoxicity call was “active”.
`CN[C@@H](C)C(=O)N[C@H]1CN(C(=O)CC(C)C)CC[C@H]2CC[C@@H](C(=O)NC(c3ccccc3)c3ccccc3)N2C1=O` was tested, and the cytotoxicity call was “active”.
`C[C@@H]1CN([C@H](C)CO)C(=O)c2c(c3ccccc3n2C)-c2ccccc2CO[C@H]1CN(C)Cc1ccc2c(c1)OCCN2C` was tested, and the cytotoxicity call was “inactive”.
`Cc1ccc(S[C@]2(C(=O)NCCCN(C)C)CC(=O)N(Cc3ccccc3Cl)[C@@H]2c2ccc(CO)cc2I)cc1` was tested, and the cytotoxicity call was “inactive”.
`C[C@H]1CN([C@@H](C)CO)C(=O)c2cccc(NC(=O)NC3CCCCC3)c2O[C@@H]1CN(C)Cc1ccc(Oc2ccccc2)cc1` was tested, and the cytotoxicity call was “inactive”.
With `C[C@@H]1CN([C@H](C)CO)C(=O)c2cc(NS(=O)(=O)c3ccccc3)ccc2O[C@@H](C)CCCCO[C@@H]1CN(C)Cc1ccc2c(c1)OCO2` the cytotoxicity call was “active”.
In the case of `C[C@H]1CCCCO[C@H](CN(C)S(=O)(=O)c2ccccc2)[C@@H](C)CN([C@@H](C)CO)C(=O)c2cc(NC(=O)Nc3cccc4ccccc34)ccc2O1`, the cytotoxicity call is reported as “inactive”.
With `CCOC(=O)CSc1nc(=O)cn[nH]1` the cytotoxicity call was “inactive”.
For `NNC(=O)CCCCC(=O)NO`, the cytotoxicity call was “active”.
In the case of `CC(C)NC(=O)Nc1ccc2c(c1)C(=O)N([C@H](C)CO)C[C@@H](C)[C@H](CN(C)C(=O)Nc1ccc(C(F)(F)F)cc1)OCCCC[C@@H](C)O2`, the cytotoxicity call is reported as “inactive”.
With `O=C(CCNCCO)c1ccccc1` the cytotoxicity call was “inactive”.
In the case of `CC(=O)O.Cc1c(-c2ccc(O)cc2)n(Cc2ccc(OCCN3CCCCCC3)cc2)c2ccc(O)cc12`, the cytotoxicity call is reported as “active”.
With `COc1ccc(S(=O)(=O)Nc2cccc3c2O[C@H](CN(C)C(=O)Nc2c(C)noc2C)[C@@H](C)CN([C@@H](C)CO)C3=O)cc1` the cytotoxicity call was “inactive”.
For `C[C@@H]1CCCCO[C@H](CN(C)Cc2ccccc2)[C@H](C)CN([C@H](C)CO)C(=O)c2cc(NC(=O)c3ccccc3)ccc2O1`, the cytotoxicity call was “inactive”.
In the case of `C[C@H]1CN([C@@H](C)CO)C(=O)c2cccc(NS(=O)(=O)c3cccs3)c2O[C@@H]1CN(C)CC1CC1`, the cytotoxicity call is reported as “inactive”.
`Cc1cc(C)n(-c2nc3c(c(=O)n(CCN4CCOCC4)c(=O)n3C)n2C)n1` was tested, and the cytotoxicity call was “inactive”.
`C[C@H](CO)N1C[C@H](C)[C@@H](CN(C)Cc2ccc(Oc3ccccc3)cc2)Oc2ccc(NC(=O)Nc3ccc(C(F)(F)F)cc3)cc2CC1=O` was tested, and the cytotoxicity call was “active”.
For `C[C@H](CO)N1C[C@H](C)[C@@H](CN(C)Cc2ccc(-c3ccccc3)cc2)Oc2ccc(NS(=O)(=O)c3ccc(F)cc3)cc2C1=O`, the cytotoxicity call was “active”.
In the case of `C[C@@H]1CN([C@H](C)CO)C(=O)c2cc(C#Cc3ccncc3)cnc2O[C@@H]1CN(C)C(=O)c1ccccc1F`, the cytotoxicity call is reported as “inactive”.
`C[C@@H]1CCCCO[C@@H](CN(C)C)[C@@H](C)CN([C@H](C)CO)C(=O)c2cc(NS(=O)(=O)c3cn(C)cn3)ccc2O1` was tested, and the cytotoxicity call was “inactive”.
In the case of `C[C@H](O)C#Cc1ccc2c(c1)O[C@H](CN(C)C)[C@H](C)CN([C@H](C)CO)S2(=O)=O`, the cytotoxicity call is reported as “inactive”.
For `O=C1CN(S(=O)(=O)Cc2ccccc2)C[C@H]2[C@@H](c3ccc(C#Cc4cccc(F)c4)cc3)[C@H](CO)N12`, the cytotoxicity call was “active”.
For `C[C@@H]1CN([C@@H](C)CO)C(=O)c2cc(NC(=O)Nc3ccc(C(F)(F)F)cc3)ccc2O[C@@H](C)CCCCO[C@@H]1CN(C)Cc1ccc2c(c1)OCO2`, the cytotoxicity call was “inactive”.
With `CO[C@H](C(=O)[C@@H](O)[C@@H](C)O)[C@@H]1Cc2cc3cc(O[C@H]4C[C@@H](O[C@H]5C[C@@H](O)[C@H](O)[C@@H](C)O5)[C@@H](O)[C@@H](C)O4)c(C)c(O)c3c(O)c2C(=O)[C@H]1O[C@H]1C[C@@H](O[C@H]2C[C@@H](O[C@H]3C[C@](C)(O)[C@H](O)[C@@H](C)O3)[C@H](O)[C@@H](C)O2)[C@H](O)[C@@H](C)O1` the cytotoxicity call was “active”.
With `Cc1ccc(S(=O)(=O)Nc2ccc3c(c2)C(=O)N([C@@H](C)CO)C[C@@H](C)[C@@H](CN(C)S(=O)(=O)c2ccc(F)cc2)O3)cc1` the cytotoxicity call was “inactive”.
In the case of `O=C(C[C@H]1C[C@@H]2c3cc(NS(=O)(=O)c4ccccc4)ccc3O[C@@H]2[C@@H](CO)O1)NC1CCCCC1`, the cytotoxicity call is reported as “inactive”.
With `CC(C)=CCc1c2c(c3occ(-c4ccc(O)c(O)c4)c(=O)c3c1O)C=CC(C)(C)O2` the cytotoxicity call was “active”.
For `C[C@@H]1CN([C@@H](C)CO)C(=O)c2cccc(NS(=O)(=O)c3ccc(F)cc3)c2O[C@@H]1CN(C)S(=O)(=O)c1ccc(F)cc1`, the cytotoxicity call was “active”.
With `C[C@@H]1CN([C@@H](C)CO)C(=O)CCCn2nncc2CO[C@H]1CN(C)S(=O)(=O)c1ccc(C#N)cc1` the cytotoxicity call was “inactive”.
With `C[C@H](CO)N1C[C@H](C)[C@@H](CN(C)Cc2ccc3c(c2)OCO3)Oc2ccc(NC(=O)Nc3cccc4ccccc34)cc2C1=O` the cytotoxicity call was “inactive”.
With `CNC[C@H]1Oc2ccc(NS(=O)(=O)c3cn(C)cn3)cc2CC(=O)N([C@@H](C)CO)C[C@H]1C` the cytotoxicity call was “inactive”.
